Measurements: PMC7862700, “An all-to-all approach to the identification of sequence-specific readers for epigenetic DNA modifications on cytosine”

Key:
Test in all cases: DAPPL (digital affinity profiling via proximity ligation, sequencing); 10 mM Tris-HCl pH 7.5, 50 mM NaCl, 1 mM DTT, 4% glycerol, room temperature, 30 min; GST-TFs on glutathione beads, 16-mer random dsDNA library, 0.1% formaldehyde crosslink after washing; high values mean tight binding
Details in all cases: protein: recombinant; tags: N-terminal GST; dsDNA, one strand shown
[1] = biological target: ETV5 (Homo sapiens, UniProt P41161 1-510)
Procedure, shortened: (§1)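 Binding signal is each hexamer's read frequency for a factor divided by its frequency in the tag-only sample. The factors were GST-fused human transcription factors from yeast, captured on glutathione beads, DNA-barcoded and pooled with that sample. Pools were incubated with 200 nmole of a random double-stranded 16-mer DNA library in Tris/NaCl/DTT/glycerol buffer at room temperature for 30 min, then washed, crosslinked with 0.1% formaldehyde, proximity-ligated with BsaI/T4 ligase (1 h, 37 °C), PCR-amplified and sequenced on an Illumina NextSeq500.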

[2] = biological target: ELF4 (Homo sapiens, UniProt Q99607 1-663)
Procedure, shortened: as §1

[3] = biological target: T1, ELF3 (Homo sapiens, UniProt P78545 1-371)
T1 sequence: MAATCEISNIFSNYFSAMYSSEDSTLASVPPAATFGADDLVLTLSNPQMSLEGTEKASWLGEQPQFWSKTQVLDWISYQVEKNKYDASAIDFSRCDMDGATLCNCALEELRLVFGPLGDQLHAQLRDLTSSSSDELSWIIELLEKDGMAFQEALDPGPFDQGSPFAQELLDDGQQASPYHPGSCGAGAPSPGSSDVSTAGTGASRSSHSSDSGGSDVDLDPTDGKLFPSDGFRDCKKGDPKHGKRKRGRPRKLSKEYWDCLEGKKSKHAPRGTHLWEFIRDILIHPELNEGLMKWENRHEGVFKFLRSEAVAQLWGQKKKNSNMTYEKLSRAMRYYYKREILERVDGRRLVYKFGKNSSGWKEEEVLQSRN
Procedure, shortened: as §1

[4] = biological target: T2, ETV7 (Homo sapiens, UniProt Q9Y603 1-341)
T2 sequence: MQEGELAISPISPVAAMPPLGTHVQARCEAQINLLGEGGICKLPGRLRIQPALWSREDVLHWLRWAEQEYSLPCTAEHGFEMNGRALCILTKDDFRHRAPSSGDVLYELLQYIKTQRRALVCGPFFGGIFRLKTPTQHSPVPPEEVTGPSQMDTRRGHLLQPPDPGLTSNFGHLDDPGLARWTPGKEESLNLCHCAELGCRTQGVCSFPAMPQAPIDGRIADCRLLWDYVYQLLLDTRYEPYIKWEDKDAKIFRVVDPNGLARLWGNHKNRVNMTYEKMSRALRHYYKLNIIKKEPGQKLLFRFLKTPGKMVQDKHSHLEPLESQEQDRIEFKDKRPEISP
Procedure, shortened: as §1

[5] = biological target: T3, GABPA (Homo sapiens, UniProt Q06546 1-454)
T3 sequence: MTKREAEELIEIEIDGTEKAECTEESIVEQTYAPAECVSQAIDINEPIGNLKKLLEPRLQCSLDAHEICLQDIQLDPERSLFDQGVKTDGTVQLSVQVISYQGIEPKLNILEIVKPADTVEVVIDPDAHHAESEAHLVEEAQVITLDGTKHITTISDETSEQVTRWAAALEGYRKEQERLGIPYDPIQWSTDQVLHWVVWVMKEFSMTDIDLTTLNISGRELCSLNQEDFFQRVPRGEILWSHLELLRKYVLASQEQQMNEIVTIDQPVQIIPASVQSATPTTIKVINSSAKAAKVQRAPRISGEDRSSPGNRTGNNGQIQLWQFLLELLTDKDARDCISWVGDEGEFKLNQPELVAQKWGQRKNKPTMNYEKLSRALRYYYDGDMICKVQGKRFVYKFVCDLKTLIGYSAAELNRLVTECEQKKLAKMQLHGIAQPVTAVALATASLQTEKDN
Procedure, shortened: as §1

[6] = biological target: T4, ERG (Homo sapiens, UniProt P11308 1-479)
T4 sequence: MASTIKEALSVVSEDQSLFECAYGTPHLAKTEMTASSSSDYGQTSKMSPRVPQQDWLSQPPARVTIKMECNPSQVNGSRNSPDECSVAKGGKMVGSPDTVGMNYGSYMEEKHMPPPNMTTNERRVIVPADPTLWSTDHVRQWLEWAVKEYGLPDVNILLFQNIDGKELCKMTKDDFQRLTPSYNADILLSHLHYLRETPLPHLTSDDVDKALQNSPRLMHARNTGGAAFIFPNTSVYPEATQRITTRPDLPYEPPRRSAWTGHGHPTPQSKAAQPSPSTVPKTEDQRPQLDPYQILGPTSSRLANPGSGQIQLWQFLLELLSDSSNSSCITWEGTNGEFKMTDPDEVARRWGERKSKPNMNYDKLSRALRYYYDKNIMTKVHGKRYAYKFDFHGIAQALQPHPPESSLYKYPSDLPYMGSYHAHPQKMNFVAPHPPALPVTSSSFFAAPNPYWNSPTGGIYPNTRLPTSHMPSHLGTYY
Procedure, shortened: as §1

[7] = biological target: ELF1 (Homo sapiens, UniProt P32519 1-619)
Procedure, shortened: as §1

[8] = biological target: T5, EHF (Homo sapiens, UniProt Q9NZC4 1-300)
T5 sequence: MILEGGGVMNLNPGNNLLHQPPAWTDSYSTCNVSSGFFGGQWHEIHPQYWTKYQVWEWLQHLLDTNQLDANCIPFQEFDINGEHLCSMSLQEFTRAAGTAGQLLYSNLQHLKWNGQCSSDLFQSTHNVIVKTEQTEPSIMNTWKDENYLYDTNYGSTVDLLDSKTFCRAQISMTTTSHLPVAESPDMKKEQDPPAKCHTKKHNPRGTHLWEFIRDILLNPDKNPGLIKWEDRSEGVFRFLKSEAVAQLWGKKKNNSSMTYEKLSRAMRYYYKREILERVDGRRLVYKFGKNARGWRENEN
Procedure, shortened: as §1

[9] = biological target: SPIB (Homo sapiens, UniProt Q01892 1-262)
Procedure, shortened: as §1

[10] = biological target: T6, FEV (Homo sapiens, UniProt Q99581 1-238)
T6 sequence: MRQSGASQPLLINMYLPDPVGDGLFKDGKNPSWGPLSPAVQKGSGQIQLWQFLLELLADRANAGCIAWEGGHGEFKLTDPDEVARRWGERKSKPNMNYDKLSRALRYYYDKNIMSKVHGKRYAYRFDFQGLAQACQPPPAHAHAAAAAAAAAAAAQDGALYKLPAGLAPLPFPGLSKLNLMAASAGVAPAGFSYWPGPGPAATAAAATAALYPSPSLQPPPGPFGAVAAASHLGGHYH
Procedure, shortened: as §1

[11] = biological target: T7, ETV2 (Homo sapiens, UniProt O00321 1-342)
T7 sequence: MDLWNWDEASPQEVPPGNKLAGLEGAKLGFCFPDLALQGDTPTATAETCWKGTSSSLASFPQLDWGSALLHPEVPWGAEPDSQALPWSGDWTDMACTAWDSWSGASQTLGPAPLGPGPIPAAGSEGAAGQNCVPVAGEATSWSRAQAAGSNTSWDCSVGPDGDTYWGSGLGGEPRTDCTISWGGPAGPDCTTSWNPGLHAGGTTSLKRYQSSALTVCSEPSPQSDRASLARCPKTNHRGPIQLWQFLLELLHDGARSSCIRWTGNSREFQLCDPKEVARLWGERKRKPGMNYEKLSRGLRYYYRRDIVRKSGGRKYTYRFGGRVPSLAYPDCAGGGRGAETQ
Procedure, shortened: as §1

[12] = biological target: ETV1 (Homo sapiens, UniProt P50549 1-477)
Procedure, shortened: as §1

[13] = biological target: T8, ERF (Homo sapiens, UniProt P50548 1-548)
T8 sequence: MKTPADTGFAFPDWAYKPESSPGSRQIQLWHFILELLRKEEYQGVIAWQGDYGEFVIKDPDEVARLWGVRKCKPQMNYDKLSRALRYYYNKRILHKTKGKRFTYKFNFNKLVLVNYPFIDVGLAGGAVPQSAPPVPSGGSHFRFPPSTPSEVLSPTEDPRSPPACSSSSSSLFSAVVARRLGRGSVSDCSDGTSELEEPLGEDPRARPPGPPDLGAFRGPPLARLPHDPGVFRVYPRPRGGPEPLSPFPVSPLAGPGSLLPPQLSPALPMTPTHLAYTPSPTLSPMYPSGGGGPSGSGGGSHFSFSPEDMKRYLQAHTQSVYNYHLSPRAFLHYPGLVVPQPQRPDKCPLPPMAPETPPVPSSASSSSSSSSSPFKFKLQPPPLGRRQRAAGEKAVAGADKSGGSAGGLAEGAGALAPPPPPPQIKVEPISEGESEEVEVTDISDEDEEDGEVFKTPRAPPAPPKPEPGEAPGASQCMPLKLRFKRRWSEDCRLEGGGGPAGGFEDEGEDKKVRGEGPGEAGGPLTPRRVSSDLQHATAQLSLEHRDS
Procedure, shortened: as §1

[14] = biological target: T9, ETV3L (Homo sapiens, UniProt Q6ZN32 1-361)
T9 sequence: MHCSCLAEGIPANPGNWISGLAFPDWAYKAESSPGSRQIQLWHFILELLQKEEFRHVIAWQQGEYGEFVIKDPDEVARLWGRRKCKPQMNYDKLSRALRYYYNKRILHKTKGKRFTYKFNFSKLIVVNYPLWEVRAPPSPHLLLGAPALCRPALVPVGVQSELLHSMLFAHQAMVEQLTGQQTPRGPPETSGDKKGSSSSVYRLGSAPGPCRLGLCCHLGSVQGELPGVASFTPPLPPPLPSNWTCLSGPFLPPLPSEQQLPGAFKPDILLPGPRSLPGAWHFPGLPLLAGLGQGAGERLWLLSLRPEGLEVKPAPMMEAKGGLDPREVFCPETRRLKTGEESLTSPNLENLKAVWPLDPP
Procedure, shortened: as §1

[15] = biological target: T10, SPDEF (Homo sapiens, UniProt O95238 1-335)
T10 sequence: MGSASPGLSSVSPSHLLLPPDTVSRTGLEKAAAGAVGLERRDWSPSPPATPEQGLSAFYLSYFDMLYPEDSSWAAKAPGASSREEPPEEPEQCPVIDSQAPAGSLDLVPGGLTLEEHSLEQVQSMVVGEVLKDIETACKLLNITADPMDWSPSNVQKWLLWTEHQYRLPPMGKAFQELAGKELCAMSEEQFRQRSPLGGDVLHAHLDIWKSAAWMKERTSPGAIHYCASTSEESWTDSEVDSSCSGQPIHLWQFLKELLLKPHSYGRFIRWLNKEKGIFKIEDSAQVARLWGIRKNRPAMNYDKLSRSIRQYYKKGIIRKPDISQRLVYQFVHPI
Procedure, shortened: as §1

[16] = biological target: T11, ETV3 (Homo sapiens, UniProt P41162-2 1-143)
T11 sequence: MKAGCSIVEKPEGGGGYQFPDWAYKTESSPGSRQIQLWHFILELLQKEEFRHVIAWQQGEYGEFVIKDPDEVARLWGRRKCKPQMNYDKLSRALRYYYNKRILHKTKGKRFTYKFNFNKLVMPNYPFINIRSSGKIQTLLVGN
Procedure, shortened: as §1

Chain of ETV5 (P41161 whole entry, the tested form may be a part): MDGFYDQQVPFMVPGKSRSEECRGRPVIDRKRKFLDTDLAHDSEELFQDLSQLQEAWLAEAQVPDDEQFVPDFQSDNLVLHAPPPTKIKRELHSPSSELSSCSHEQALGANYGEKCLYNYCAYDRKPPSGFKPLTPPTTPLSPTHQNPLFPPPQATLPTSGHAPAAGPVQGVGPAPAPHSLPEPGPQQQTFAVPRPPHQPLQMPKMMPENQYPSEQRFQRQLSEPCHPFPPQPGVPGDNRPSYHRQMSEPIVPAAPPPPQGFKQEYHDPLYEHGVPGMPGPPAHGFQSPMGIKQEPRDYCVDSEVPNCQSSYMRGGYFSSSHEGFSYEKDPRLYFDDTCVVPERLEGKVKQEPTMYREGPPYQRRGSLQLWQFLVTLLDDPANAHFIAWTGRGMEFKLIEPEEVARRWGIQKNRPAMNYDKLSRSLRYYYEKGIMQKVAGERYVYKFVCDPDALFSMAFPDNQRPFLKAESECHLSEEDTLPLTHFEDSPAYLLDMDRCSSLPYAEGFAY
Chain of ELF4 (Q99607 whole entry): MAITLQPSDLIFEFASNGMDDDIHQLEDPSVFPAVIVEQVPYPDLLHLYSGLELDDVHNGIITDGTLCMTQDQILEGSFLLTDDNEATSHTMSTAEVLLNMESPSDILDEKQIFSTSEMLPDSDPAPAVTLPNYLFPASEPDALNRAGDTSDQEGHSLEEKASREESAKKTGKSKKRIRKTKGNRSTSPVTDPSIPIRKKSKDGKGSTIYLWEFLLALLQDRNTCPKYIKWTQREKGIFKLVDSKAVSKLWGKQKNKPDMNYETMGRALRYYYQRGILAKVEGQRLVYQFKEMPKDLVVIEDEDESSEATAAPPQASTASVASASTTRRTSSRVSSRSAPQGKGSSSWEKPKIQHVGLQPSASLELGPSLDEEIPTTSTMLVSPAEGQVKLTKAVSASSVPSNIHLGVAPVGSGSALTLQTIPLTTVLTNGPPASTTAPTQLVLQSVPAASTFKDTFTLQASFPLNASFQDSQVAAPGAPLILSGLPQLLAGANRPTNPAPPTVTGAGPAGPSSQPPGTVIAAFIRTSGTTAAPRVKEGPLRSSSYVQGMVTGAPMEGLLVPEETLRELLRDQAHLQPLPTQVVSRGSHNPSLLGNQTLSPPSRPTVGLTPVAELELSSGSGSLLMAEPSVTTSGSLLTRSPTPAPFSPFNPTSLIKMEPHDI
Chain of ELF1 (P32519 whole entry): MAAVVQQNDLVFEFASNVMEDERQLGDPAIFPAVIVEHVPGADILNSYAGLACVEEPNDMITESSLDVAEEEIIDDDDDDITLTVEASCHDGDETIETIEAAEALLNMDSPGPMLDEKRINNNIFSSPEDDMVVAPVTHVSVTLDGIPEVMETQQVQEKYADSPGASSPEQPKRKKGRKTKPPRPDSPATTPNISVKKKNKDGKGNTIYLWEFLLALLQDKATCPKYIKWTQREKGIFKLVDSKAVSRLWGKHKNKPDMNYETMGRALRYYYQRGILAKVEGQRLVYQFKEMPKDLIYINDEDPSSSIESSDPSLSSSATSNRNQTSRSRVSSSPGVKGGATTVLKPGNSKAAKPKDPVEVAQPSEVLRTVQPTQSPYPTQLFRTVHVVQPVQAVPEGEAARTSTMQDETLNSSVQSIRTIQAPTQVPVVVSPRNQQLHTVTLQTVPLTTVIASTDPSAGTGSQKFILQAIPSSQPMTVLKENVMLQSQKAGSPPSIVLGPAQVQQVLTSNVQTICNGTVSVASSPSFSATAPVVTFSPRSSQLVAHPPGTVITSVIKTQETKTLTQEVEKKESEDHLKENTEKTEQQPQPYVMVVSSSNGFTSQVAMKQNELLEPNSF
Chain of SPIB (Q01892 whole entry): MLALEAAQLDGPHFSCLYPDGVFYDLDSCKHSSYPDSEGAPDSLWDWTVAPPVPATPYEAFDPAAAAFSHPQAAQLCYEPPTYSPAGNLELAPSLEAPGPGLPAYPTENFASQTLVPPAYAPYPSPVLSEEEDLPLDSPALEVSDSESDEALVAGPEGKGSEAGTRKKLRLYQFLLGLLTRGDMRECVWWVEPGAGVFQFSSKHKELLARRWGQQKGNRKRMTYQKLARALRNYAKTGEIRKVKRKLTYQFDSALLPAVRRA
Chain of ETV1 (P50549 whole entry): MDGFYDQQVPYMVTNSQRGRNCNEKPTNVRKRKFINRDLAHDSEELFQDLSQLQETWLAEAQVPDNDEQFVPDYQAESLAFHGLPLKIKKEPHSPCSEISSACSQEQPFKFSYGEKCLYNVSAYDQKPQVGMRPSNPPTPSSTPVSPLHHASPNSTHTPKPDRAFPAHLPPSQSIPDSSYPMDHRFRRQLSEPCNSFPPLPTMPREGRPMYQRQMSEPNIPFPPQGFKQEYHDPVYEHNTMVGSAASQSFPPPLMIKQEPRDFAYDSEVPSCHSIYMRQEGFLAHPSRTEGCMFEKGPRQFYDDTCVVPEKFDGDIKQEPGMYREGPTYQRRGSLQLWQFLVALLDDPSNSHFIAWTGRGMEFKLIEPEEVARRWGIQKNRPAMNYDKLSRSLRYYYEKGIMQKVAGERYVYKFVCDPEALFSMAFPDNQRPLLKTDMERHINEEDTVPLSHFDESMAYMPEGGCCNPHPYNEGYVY

| Sequence | binding signal [1] | binding signal [2] | binding signal [3] | binding signal [4] | binding signal [5] | binding signal [6] | binding signal [7] | binding signal [8] | binding signal [9] | binding signal [10] | binding signal [11] | binding signal [12] | binding signal [13] | binding signal [14] | binding signal [15] | binding signal [16] |
| --- | --- | --- | --- | --- | --- | --- | --- | --- | --- | --- | --- | --- | --- | --- | --- | --- |
| ACAAGA | 1.03 fold enrichment (6-mer frequency, TF over GST control) | 1.03 fold enrichment (6-mer frequency, TF over GST control) | 1.1 fold enrichment (6-mer frequency, TF over GST control) | 1.02 fold enrichment (6-mer frequency, TF over GST control) |  |  |  |  |  |  |  |  |  |  |  |  |
| ACTGGA | 1.09 fold enrichment (6-mer frequency, TF over GST control) | 1.1 fold enrichment (6-mer frequency, TF over GST control) | 1.1 fold enrichment (6-mer frequency, TF over GST control) | 1.01 fold enrichment (6-mer frequency, TF over GST control) | 1.12 fold enrichment (6-mer frequency, TF over GST control) | 1.08 fold enrichment (6-mer frequency, TF over GST control) | 1.03 fold enrichment (6-mer frequency, TF over GST control) | 1.02 fold enrichment (6-mer frequency, TF over GST control) | 1.03 fold enrichment (6-mer frequency, TF over GST control) | 1 fold enrichment (6-mer frequency, TF over GST control) | 1.17 fold enrichment (6-mer frequency, TF over GST control) | 1.06 fold enrichment (6-mer frequency, TF over GST control) | 1.03 fold enrichment (6-mer frequency, TF over GST control) | 1.02 fold enrichment (6-mer frequency, TF over GST control) | 1.02 fold enrichment (6-mer frequency, TF over GST control) | 1.05 fold enrichment (6-mer frequency, TF over GST control) |
